Here are results for 57 compounds from publication PMC4336329 (PLoS ONE, 2015).

Molecules are shown by their SMILES. Hit rate of the full screen: of about 310,000 compounds, about 14,000 (4.5%) showed an effect of 50% or more. Effects have a minus sign here. This excerpt belongs to a sample that is enriched for strong results.
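Further: peak tail current of the secondary pulse compared with the same well before compound.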

The target in the experiment is human ether-à-go-go-related gene (hERG) potassium channel (human, UniProt Q12809). The experiment in a line: primary screen, population patch clamp on CHO cells stably expressing hERG; higher = less effect of the substance.
Chain of human ether-à-go-go-related gene (hERG) potassium channel (Q12809 whole entry, looked up): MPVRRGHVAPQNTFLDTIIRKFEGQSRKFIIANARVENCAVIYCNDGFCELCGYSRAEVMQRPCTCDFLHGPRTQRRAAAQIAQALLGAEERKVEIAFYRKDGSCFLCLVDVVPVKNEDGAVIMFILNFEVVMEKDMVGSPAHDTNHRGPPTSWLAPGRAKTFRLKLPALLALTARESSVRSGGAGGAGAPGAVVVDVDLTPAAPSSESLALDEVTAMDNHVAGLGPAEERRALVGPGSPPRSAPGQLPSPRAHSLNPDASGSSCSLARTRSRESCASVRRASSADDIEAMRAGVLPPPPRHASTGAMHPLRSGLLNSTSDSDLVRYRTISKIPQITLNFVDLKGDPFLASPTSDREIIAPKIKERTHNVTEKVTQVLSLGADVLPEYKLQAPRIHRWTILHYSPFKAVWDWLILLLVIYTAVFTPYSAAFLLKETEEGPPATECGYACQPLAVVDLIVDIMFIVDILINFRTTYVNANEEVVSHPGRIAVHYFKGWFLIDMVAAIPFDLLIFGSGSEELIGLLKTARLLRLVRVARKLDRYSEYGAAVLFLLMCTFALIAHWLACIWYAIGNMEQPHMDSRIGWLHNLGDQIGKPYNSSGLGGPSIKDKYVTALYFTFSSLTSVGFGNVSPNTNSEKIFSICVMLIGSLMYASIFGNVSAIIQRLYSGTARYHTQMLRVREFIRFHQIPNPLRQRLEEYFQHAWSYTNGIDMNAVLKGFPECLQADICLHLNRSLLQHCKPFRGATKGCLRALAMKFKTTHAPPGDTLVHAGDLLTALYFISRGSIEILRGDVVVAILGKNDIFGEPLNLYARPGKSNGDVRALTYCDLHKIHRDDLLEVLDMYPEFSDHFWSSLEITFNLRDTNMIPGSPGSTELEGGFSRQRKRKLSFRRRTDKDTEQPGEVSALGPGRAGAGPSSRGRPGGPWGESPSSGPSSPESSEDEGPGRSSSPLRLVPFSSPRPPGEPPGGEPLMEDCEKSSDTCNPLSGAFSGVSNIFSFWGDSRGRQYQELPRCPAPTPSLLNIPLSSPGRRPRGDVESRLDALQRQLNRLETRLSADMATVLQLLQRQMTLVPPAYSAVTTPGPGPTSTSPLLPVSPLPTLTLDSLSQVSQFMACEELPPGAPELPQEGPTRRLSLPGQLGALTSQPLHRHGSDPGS
Regarding `CC1CN(CCOc2cccc(Oc3ccccc3)c2)CC(C)O1.O=C(O)C(=O)O` (stereo not drawn), the “hERG current change (%, negative = inhibition) at 10uM” value is reported as 5.01%.

In the case of `CCc1cc2c(cc3c(=O)n(CC(=O)N4CCN(C)CC4)ncn32)s1`, the “hERG current change (%, negative = inhibition) at 10uM” value is reported as -14.3%.

With `COc1ccc(OCC(=O)N/N=C(\C)c2ccc(-n3ccnc3)cc2)cc1`, the “hERG current change (%, negative = inhibition) at 10uM” value was -42.6%.

Consider `O=C(N/N=C/c1ccc([N+](=O)[O-])o1)c1cc(-c2ccc(-c3ccccc3)cc2)nc2ccccc12`, for which the “hERG current change (%, negative = inhibition) at 10uM” value is recorded as 17.7%.

With `CC(=O)NC1(c2cccc(F)c2)CCN(CC(=O)NC(C)C)CC1`, the “hERG current change (%, negative = inhibition) at 10uM” value was 9.55%.

Turning to `CCOC(=O)C(C)Sc1nc(C2CC2)cc(C(F)(F)F)c1C#N` (stereo not drawn), the “hERG current change (%, negative = inhibition) at 10uM” value worked out at 5.04%.

Turning to `O=c1c(C=NCC2CCCO2)c(-c2ccccc2)[nH]n1-c1ccc([N+](=O)[O-])cc1` (stereo not drawn), the “hERG current change (%, negative = inhibition) at 10uM” value came to 7.58%.

Take `O=C(NCCN1CCOCC1)C1CCN(c2ncnc3c2sc2cccc(F)c23)CC1`: the “hERG current change (%, negative = inhibition) at 10uM” value was -25.6%.

With `CC(C)n1c(CN2CCN(Cc3ccccc3)CC2)nc2ccccc21`, the “hERG current change (%, negative = inhibition) at 10uM” value was -14.4%.

For the compound `CCc1ccccc1NC(=S)N(CCCN1CCOCC1)Cc1cccs1`, the “hERG current change (%, negative = inhibition) at 10uM” value was -53.5%.

Consider `C=CCn1c(C)cc(C(=O)CSc2nnc(NCc3ccccc3)s2)c1C`, for which the “hERG current change (%, negative = inhibition) at 10uM” value was determined as -8.54%.

Regarding `CC(C)CCNc1nc(N2CCCC2)c2c(c1C#N)CCN(C)C2`, the “hERG current change (%, negative = inhibition) at 10uM” value is -58.5%.

As to `COc1ccc(CC(O)CC2c3c(cc4c(c3OC)OCO4)CCN2C)cc1.Cl` (stereo not drawn), the “hERG current change (%, negative = inhibition) at 10uM” value was -78.9%.

Turning to `CC(C)CC(C(=O)NCC1CCCO1)N(C(=O)Cn1nnc(-c2ccc(F)cc2)n1)c1cccc(C(F)(F)F)c1` (stereo not drawn), the “hERG current change (%, negative = inhibition) at 10uM” value was -0.701%.

`CCCn1c(SCC(=O)Nc2sc(C)c(C)c2C#N)nnc1C(C)C`: the “hERG current change (%, negative = inhibition) at 10uM” value is on record as -9.76%.

For `O=C(COc1ccc(Br)cc1)N(Cc1ccco1)C1CCS(=O)(=O)C1` (stereo not drawn), the “hERG current change (%, negative = inhibition) at 10uM” value is recorded as -50.6%.

Take `O=C(Nc1cc(Cl)cc(Cl)c1)C(NCCCO)c1ccccc1` (stereo not drawn): the “hERG current change (%, negative = inhibition) at 10uM” value is given as 3.1%.

Regarding `CCCNC(=O)C1CCN(c2cc(-c3ccccc3)nc3ncnn23)CC1`, the “hERG current change (%, negative = inhibition) at 10uM” value is -75.8%.

As to `Cc1nc2ccn(Cc3ccccc3)c(=O)c2cc1C(=O)N1CCN(c2ccccc2)CC1`, the “hERG current change (%, negative = inhibition) at 10uM” value was -74%.

On to `COc1ccc(-c2nc(Cn3c(SCc4cccc(F)c4)nc4ccncc43)c(C)o2)cc1OC`, for which the “hERG current change (%, negative = inhibition) at 10uM” value is -62.4%.

With `CC(=O)N(C(C)=O)c1nc2nc(C)cc(C)n2n1`, the “hERG current change (%, negative = inhibition) at 10uM” value was -42.3%.

Regarding `CCCCN1C(=O)c2ccc(C(=O)Nc3ccc(S(=O)(=O)N(C)C)cc3)cc2C1=O`, the “hERG current change (%, negative = inhibition) at 10uM” value is -0.448%.

`CCN(CC)CC(=O)Nc1nc(-c2ccc(Cl)cc2)cs1`: the “hERG current change (%, negative = inhibition) at 10uM” value is listed as -35.8%.

Regarding `Cc1ccccc1OCC(=O)N(Cc1nnc(-c2ccc(Cl)cc2)o1)C(C)C`, the “hERG current change (%, negative = inhibition) at 10uM” value is -53.5%.

For `CC(C)N1CCN(Cc2nc(-c3ccccc3)cs2)CC1CCO` (stereo not drawn), the “hERG current change (%, negative = inhibition) at 10uM” value is recorded as -47.7%.

As to `COc1ccccc1-c1nn(Cc2ccccc2)cc1C(=O)NCC(c1ccco1)N1CCCC1` (stereo not drawn), the “hERG current change (%, negative = inhibition) at 10uM” value is given as -64%.

As to `CCC(=O)N1CCc2cc(Br)cc(S(=O)(=O)CCC(=O)NCCc3ccccc3)c21`, the “hERG current change (%, negative = inhibition) at 10uM” value is recorded as 3.68%.

As for `COc1ccc(C(=O)N2CCN(CCNC(=O)C(=O)Nc3ccc(F)cc3)CC2)cc1`, the “hERG current change (%, negative = inhibition) at 10uM” value is -69.6%.

Turning to `CC1=NN(C(=O)c2ccc(Cn3ccc([N+](=O)[O-])n3)cc2)C(O)(C(F)(F)F)C1` (stereo not drawn), the “hERG current change (%, negative = inhibition) at 10uM” value worked out at -8.73%.

For `N#CCC(=O)N/N=C/c1ccc(OCc2ccccc2)cc1`, the “hERG current change (%, negative = inhibition) at 10uM” value stood at 11.3%.

For the compound `CC(=O)C(Sc1nn(C)c(=S)s1)C(=O)Nc1ccccc1` (stereo not drawn), the “hERG current change (%, negative = inhibition) at 10uM” value is 3.73%.

In the case of `COc1ccc(CNC(=O)c2ccc(N3CCC4(CC3)CC(c3ccc(Cl)cc3)=NO4)c([N+](=O)[O-])c2)cc1`, the “hERG current change (%, negative = inhibition) at 10uM” value was 9.12%.

Regarding `CCOc1cc([C@@H]2C[C@H]3CN(c4ccccc4)C(=O)[C@]34CCCN24)ccc1OC`, the “hERG current change (%, negative = inhibition) at 10uM” value was -10.4%.

Consider `CC(=O)c1c(NCCc2ccccc2)nc(=S)n(-c2ccccc2)c1C`, for which the “hERG current change (%, negative = inhibition) at 10uM” value is listed as 7.04%.

On to `Cc1ccc(NC(=S)NCC2CCN(C(C)c3ccccc3)C2)cc1` (stereo not drawn), for which the “hERG current change (%, negative = inhibition) at 10uM” value is listed as -57.5%.

As for `S=C(NCc1ccc(Cl)cc1)NC1CCN(Cc2ccccc2)CC1`, the “hERG current change (%, negative = inhibition) at 10uM” value is listed as -41.8%.

For the compound `O=C(c1ccc2c(c1)ncn2C1CCCCCC1)N1CCC2(CC1)OCCO2`, the “hERG current change (%, negative = inhibition) at 10uM” value was determined as -2.37%.

Turning to `N#CC[C@H](c1ccccc1)N1CCN(Cc2ccccc2)CCC1=O`, the “hERG current change (%, negative = inhibition) at 10uM” value was -1.88%.

For the compound `CCc1c(O)nc(SCC(=O)Nc2cc(C)on2)n(-c2ccccc2)c1=O`, the “hERG current change (%, negative = inhibition) at 10uM” value was found to be 3.39%.

As to `C=CCN(c1ccccc1)S(=O)(=O)c1cccc(C(=O)Nc2ncccc2O)c1`, the “hERG current change (%, negative = inhibition) at 10uM” value came to 8.35%.

Turning to `O=C(Cn1[nH]c(=O)c2ccccc2c1=O)OCC(=O)c1ccccc1Cl`, the “hERG current change (%, negative = inhibition) at 10uM” value was -0.463%.

For the compound `COC(=O)c1coc(-c2ccc(C)cc2)c1C(=O)OC`, the “hERG current change (%, negative = inhibition) at 10uM” value was 1.6%.

In the case of `CCn1cc(C(=O)NCC2CCCO2)c(=O)c2cc(S(=O)(=O)N(C)C3CCCCC3)ccc21` (stereo not drawn), the “hERG current change (%, negative = inhibition) at 10uM” value amounted to -31.6%.

Take `O=C(COc1ccccc1Cl)Nc1ccc(S(=O)(=O)N2CCOCC2)cc1`: the “hERG current change (%, negative = inhibition) at 10uM” value is 15.4%.

Turning to `O=C(CNC(=O)OCc1ccccc1)Nc1ccc(Br)cc1C(=O)c1ccccc1`, the “hERG current change (%, negative = inhibition) at 10uM” value is -15.1%.

Take `O=c1[nH]oc2cc(Cl)ccc12`: the “hERG current change (%, negative = inhibition) at 10uM” value was 11.3%.

Consider `COc1cccc(-c2nnc3n2N=C(c2cccc(Br)c2)CS3)c1`, for which the “hERG current change (%, negative = inhibition) at 10uM” value is 6.32%.

Take `COc1ccc(CCNC2CCCCC2)cc1.O=C(O)C(=O)O`: the “hERG current change (%, negative = inhibition) at 10uM” value is recorded as -15.9%.

In the case of `COc1cc(C(=O)NCCSc2ccc(Cl)cc2)cc(OC)c1OC`, the “hERG current change (%, negative = inhibition) at 10uM” value turned out to be -3.08%.

Consider `CCOc1ccccc1CNC(=O)CCNS(=O)(=O)c1ccc2[nH]c(=O)oc2c1`, for which the “hERG current change (%, negative = inhibition) at 10uM” value came out at -2.89%.

Consider `Cl.O=C(CCN1CCCCC1)Nc1cccc(Cl)c1`, for which the “hERG current change (%, negative = inhibition) at 10uM” value is on record as -35.9%.

On to `CCOc1ccc(NC(=O)CSc2nc3ccccc3c(=O)n2Cc2cccs2)cc1`, for which the “hERG current change (%, negative = inhibition) at 10uM” value was 13.6%.

As for `CSC(=NC#N)N1CCN(c2ccc([N+](=O)[O-])cc2)CC1`, the “hERG current change (%, negative = inhibition) at 10uM” value is given as -77%.

`CCC(C)NCCOCCOc1ccc(Cl)cc1Br.O=C(O)C(=O)O` (stereo not drawn): the “hERG current change (%, negative = inhibition) at 10uM” value is -51.1%.

Regarding `Cc1ccc(OCCCCCCN2CCNCC2)cc1.O=C(O)C(=O)O`, the “hERG current change (%, negative = inhibition) at 10uM” value is reported as -11.6%.

Consider `Cc1cc(C)c(C)c(S(=O)(=O)N2CCN(c3ncnc4ccccc34)CC2)c1C`, for which the “hERG current change (%, negative = inhibition) at 10uM” value came out at -4.67%.

`COC(=O)Cc1ccc(NC(=S)NCCO)cc1`: the “hERG current change (%, negative = inhibition) at 10uM” value was determined as 17.6%.
